Experimental data reported in PMC4336329 (PLoS ONE, 2015).
Among all 310,000 compounds or so, about 14,000 (4.5%) showed an effect of 50% or more. The effect is printed as a negative number. The full list was thinned out, with strong results kept by preference.

These molecules were tested against human ether-à-go-go-related gene (hERG) potassium channel (human, UniProt Q12809) (assay: primary screen, population patch clamp on CHO cells stably expressing hERG; higher = less effect of the substance).
human ether-à-go-go-related gene (hERG) potassium channel, sequence (Q12809 whole entry, looked up): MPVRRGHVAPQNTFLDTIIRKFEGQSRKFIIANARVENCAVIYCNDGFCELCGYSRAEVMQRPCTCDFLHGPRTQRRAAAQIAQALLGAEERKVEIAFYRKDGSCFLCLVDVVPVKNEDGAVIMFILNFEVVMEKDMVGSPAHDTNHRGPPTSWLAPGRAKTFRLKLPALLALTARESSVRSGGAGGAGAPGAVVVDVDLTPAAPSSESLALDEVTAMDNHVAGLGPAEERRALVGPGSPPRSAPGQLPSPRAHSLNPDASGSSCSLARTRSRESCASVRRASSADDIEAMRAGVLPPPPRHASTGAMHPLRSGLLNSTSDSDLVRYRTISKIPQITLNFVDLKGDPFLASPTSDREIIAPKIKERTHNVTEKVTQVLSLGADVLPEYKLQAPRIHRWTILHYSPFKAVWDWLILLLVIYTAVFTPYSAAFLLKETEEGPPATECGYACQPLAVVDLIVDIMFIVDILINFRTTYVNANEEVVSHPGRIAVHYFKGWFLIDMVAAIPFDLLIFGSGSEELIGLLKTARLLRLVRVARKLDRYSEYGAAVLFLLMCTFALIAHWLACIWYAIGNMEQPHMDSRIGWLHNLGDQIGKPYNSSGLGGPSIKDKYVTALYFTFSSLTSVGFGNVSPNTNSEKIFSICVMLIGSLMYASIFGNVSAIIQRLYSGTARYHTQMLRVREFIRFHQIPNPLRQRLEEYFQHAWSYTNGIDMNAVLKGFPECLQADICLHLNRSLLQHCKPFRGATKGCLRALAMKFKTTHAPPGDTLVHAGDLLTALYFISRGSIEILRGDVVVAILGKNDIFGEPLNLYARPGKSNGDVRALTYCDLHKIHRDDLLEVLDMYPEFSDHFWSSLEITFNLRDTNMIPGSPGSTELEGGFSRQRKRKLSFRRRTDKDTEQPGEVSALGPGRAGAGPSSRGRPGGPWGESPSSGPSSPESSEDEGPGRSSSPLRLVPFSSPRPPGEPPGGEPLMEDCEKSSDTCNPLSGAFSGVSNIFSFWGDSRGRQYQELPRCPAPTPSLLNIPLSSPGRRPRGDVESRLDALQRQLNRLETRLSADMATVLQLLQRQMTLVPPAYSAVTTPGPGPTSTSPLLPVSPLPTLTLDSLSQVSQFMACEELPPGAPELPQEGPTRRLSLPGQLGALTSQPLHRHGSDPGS
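Further: peak tail current of the secondary pulse compared with the same well before compound.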

Compound	hERG current change (%, negative = inhibition) at 10uM [%]
O=C(NC1CCCCC1)N1CCC(c2nc3ccc(Cl)cc3[nH]2)CC1	-34.3
COc1ccc(C2C(C(=O)O)CCC(=O)N2c2ccc(C)cc2)cc1OC (stereo not shown)	-10.6
O=S1(=O)CCN(Cc2ccc(Cl)c(Cl)c2)CC1	6.46
CCC(C)NC(=O)c1ccc(C(=O)c2ccccc2)cc1 (stereo not shown)	12.7
O=C1CC(=O)C(n2cncn2)C(c2ccc(Cl)cc2Cl)C1 (stereo not shown)	7.83
CC1(C)C2CC=C(/C=N/NC(=O)c3ccccc3Br)C1C2 (stereo not shown)	-2.58
CCOc1ccc2nc(C)cc(C(=O)O)c2c1	-2.09
COc1ccccc1C(=O)Nc1ccnn1C1CCN(Cc2cnc(N(C)C)s2)CC1	-65
C=CCOC(=O)C1=C[C@H](c2coc3ccccc3c2=O)C[C@H](OCc2ccc(CO)cc2)O1	-62.3
O=C(NC1CCCc2ccccc21)c1ccccc1 (stereo not shown)	3.92
Cc1ccc(/C=C/C(=O)OCC(=O)NCc2ccc(Cl)cc2)o1	-13.9
Cc1cc(C)n2cc(CSc3ccc(Cl)cc3)nc2n1	-64.9
CCOC(=O)c1oc2ccc(Br)cc2c1NC(=O)CN1CCN(C)CC1	-65.8
CCOc1ccc(N/C=C/C(=O)c2ccc(OC)cc2)c([N+](=O)[O-])c1	24.5
O=C(Nc1ccc(-c2nc3ccccc3o2)cc1)c1ccc(N2C(=O)C3C4C=CC(C4)C3C2=O)cc1 (stereo not shown)	3.26
CN(c1ccccc1)c1ncccn1	18
CC1CCN(CCCCOc2ccc(C(=O)c3ccccc3)cc2)CC1.O=C(O)C(=O)O	-77
C=CCNc1nc(-c2c(C)nc3sccn23)cs1	-10.1
COC(=O)c1ccc(C23CC4(C2)[C@H](CN(Cc2cccnc2)[C@@H]4c2ccccc2)C3c2ccccc2)cc1 (stereo partly shown)	12.8
CC(C)Cc1nnc(NC(=O)c2ccc(N3CCCC3=O)cc2)s1	2.3
Cc1ccc(-c2c[n+](CC(=O)OCc3ccccc3)c3n2CCC3)cc1.[Br-]	-56.3
O=C(c1cc([N+](=O)[O-])ccc1Cl)N1CCN(c2ccc(F)cc2)CC1	-27.9

Compound	hERG current change (%, negative = inhibition) at 10uM [%]
COc1cc(OC)c(NC(=O)c2cncn2-c2ccc(F)cc2)cc1Cl	-19.7
COc1ccc(Nc2nc3ccccc3n2C)cc1	11.3
Cc1ccc(Oc2nn[nH]n2)cc1	0.395
O=C(NCCC1=CCCCC1)C1CCCN(S(=O)(=O)c2ccc(F)cc2)C1 (stereo not shown)	19.6
O=C(C1CCC1)N1CCN(c2ccccc2)CC1	13.6
CCCCn1c(SCc2ncc(-c3ccccc3)o2)nc2cc(S(N)(=O)=O)ccc21	-50.5
Cc1cc(C)n(-c2cc(C(C)(C)C)nc3c(-c4ccccc4)cnn23)n1	14.6
O=C(CN(C(=O)CCC(=O)Nc1ccccn1)c1cccc(F)c1)NCc1ccc(F)cc1	-4.26
COc1ccccc1N1CCN(C(=O)CCCC2=NS(=O)(=O)c3ccccc3N2)CC1	2.62
COc1ccc(CCN(C)Cc2c(F)cccc2F)cc1OC	-25.6
C=CCn1c(SCC(=O)N(CC)C2CCS(=O)(=O)C2)nc2ccccc2c1=O (stereo not shown)	-79.2
Cc1cccc(Nc2nc(N)nc(CC(=O)CSc3ccc(Cl)cc3)n2)c1	4.27
CCN(CC)S(=O)(=O)c1cccc(C(=O)Oc2cccnc2)c1	-8.07
O=C(NCCCN1CCOCC1)c1cccc(S(=O)(=O)N2CCN(c3ccccc3)CC2)c1	-71.8
CCOC(=O)N1CCN(C(=O)c2cc(S(=O)(=O)N3CCc4ccccc43)ccc2OC)CC1	-52.1
Cc1ccc2nc(N(CCCN(C)C)C(=O)c3ccc(S(=O)(=O)N(C)C)cc3)sc2c1.Cl	-42.1
O=C(NCCN1CCCCC1)c1ccco1	7.02
O=C(NCC1CCCO1)c1ccc(Cl)c(S(=O)(=O)Nc2ccccc2)c1 (stereo not shown)	2.86
FC(F)(F)c1ccc2nnc(-c3c(Cl)cccc3Cl)n2c1	-4.48
COc1ccc(CCNC(=O)c2nnn(CC(=O)Nc3ccccc3C)c2N)cc1OC	16.3
CCCCOc1ccc(C(=O)N/C(=C/C=C/c2ccccc2)C(=O)O)cc1	19.8
CC(C)[C@H](NC(=O)c1ccccc1)C(=O)OCC(=O)c1ccc2c(c1)NC(=O)CO2	-26.3

Compound	hERG current change (%, negative = inhibition) at 10uM [%]
O=S(=O)(Nc1ccncc1)c1ccc(Cl)c(Cl)c1	18.4
Cc1oc(-c2ccc(Cl)cc2)nc1CS(=O)CC(=O)NCc1ccccn1 (stereo not shown)	-10.7
N=c1c(C(=O)NCCN2CCOCC2)cc2c(=O)n3ccccc3nc2n1CCCN1CCOCC1	-4.43
COC(=O)C(C)(C(=O)OC)c1ccccc1[N+](=O)[O-]	7.93
O=C(c1ccc(-c2ccccc2Cl)o1)N1CCN(S(=O)(=O)c2cccs2)CC1	15.9
O=C1CSC(c2ccc(Cl)c(Cl)c2)N1c1nccs1 (stereo not shown)	-1.93
COCCCNC(=O)CNC(=O)c1nn(-c2ccc(OC)c(Cl)c2)c(=O)c2ccccc12	8.9
Cc1c(CN2CCC(n3nccc3NC(=O)CCc3ccccc3)CC2)cnn1C	12.6
Cc1cc(Cn2ccnc2)c(C)c([N+](=O)[O-])c1Cn1ccnc1	-7.19
Cc1ccsc1C(=O)C1CCCN(Cc2cccc(OCCO)c2)C1 (stereo not shown)	-16.3
CC(C)(C)NCc1cc(Cl)ccc1OCc1ccccc1F.Cl	-43.3
CC(C)CN1CCN(Cc2ccc(C#CC(C)(C)O)cc2)CC1CCO (stereo not shown)	8.57
O=C1CN(C(=O)CSc2nc(-c3ccc(Cl)cc3)cs2)c2ccccc2N1	13.9
COc1cccc(-n2ccnc2SCC(=O)Nc2nccs2)c1	-6.22
COc1ccccc1N1CCN(CCCNC(=O)C2CCCN(c3ncnc4c3nc3n4CCCCC3)C2)CC1 (stereo not shown)	-40.3
Cc1ccccc1C(=O)Nc1ccccc1C(=O)NC1CC1	6.72
Cc1ccc(C(C(=O)NC2CCCCC2)N(C(=O)CCCC(=O)Nc2ccccn2)c2ccc3c(c2)OCCO3)cc1 (stereo not shown)	-3.99
O=C(Cn1cnnn1)NCCc1ccc(Cl)cc1Cl	-19.6
COc1ccc(C2CC(c3cccs3)=NN2C(=O)CSc2nc(=O)n3ccccc3n2)cc1 (stereo not shown)	-57.5
Cc1cccc(C)c1OCC(O)CN1CCC(CN2C(=O)c3cccc4cccc(c34)C2=O)CC1.Cl (stereo not shown)	-76.2
O=C(Nc1cccnc1)c1cc(-c2ccc(F)cc2)on1	10.9
O=C(CCc1nnc(C2CCCCC2)o1)N1CCN(C2CCCCC2)CC1	10.4

Compound	hERG current change (%, negative = inhibition) at 10uM [%]
COc1ccc(OCC(O)CN2CC(C)OC(C)C2)cc1.Cl (stereo not shown)	17.5
CCn1ccnc1CN(C)Cc1nc(CCC(C)C)no1	4.23
Cc1ccccc1OC(C)C(=O)N1CCC(Cc2ccccc2)CC1 (stereo not shown)	-17.5
O=C(c1ccccc1Br)N1CCN(c2ccc([N+](=O)[O-])c(N3CCOCC3)c2)CC1	-11.5
O=C(N/N=C/c1coc2ccccc2c1=O)c1cccc([N+](=O)[O-])c1	26.8
O=C(N/N=C/c1ccc(Cl)cc1Cl)c1cccc(F)c1	-10.5
CCCCn1c(N)c(N(CCOC)C(=O)COC(=O)c2cc(CC)c(C)s2)c(=O)[nH]c1=O	22
CCOC(=O)c1cnc2ccccc2c1NCCc1ccc(OC)c(OC)c1	-78.2
O=C(COC(=O)c1cc([N+](=O)[O-])ccc1N1CCOCC1)c1ccccc1	-20.1
Cc1ccc(-n2c(=O)c3c(C)c(C)sc3n(Cc3cc(=O)n4ccccc4n3)c2=O)cc1C	-4.43
C=CCN(C(=O)CCC(=O)O)C1CC(=O)N(c2ccc(OCCC)cc2)C1=O (stereo not shown)	0.711
CN1CCN(Cc2nc3ccccc3c(=O)n2Cc2nc(-c3ccc([N+](=O)[O-])cc3)cs2)CC1	-73.8
Cc1cc(C(F)(F)F)nc(CCNCc2c(C(=O)N3CCCC3)nc3ccccn23)n1	-14.4
COC(=O)CSc1nnc2n(-c3ccc(OC)cc3)c(=O)c3c4c(sc3n12)CCCCC4	-10.6
COc1ccc(NC(=O)CN(C)C(=O)c2ccc(N3CCCCCC3)c([N+](=O)[O-])c2)cc1	-51.6
CO/N=C(\C(=O)O)c1csc(NN=C(C)C)n1	16.2
COc1ccc(C(=O)NCCc2nnc3ccc(SCC(=O)Nc4cc(C)on4)nn23)cc1	4.8
COCCCN1C(=O)c2ccccc2C1C(=O)NC1CCCCCC1 (stereo not shown)	-2.83
COc1ccc(CCNC(=O)C2CC2)cc1OC	-18.3
